Reference: the supplement of paper PMC3334620
Whole data set: some 33,000 sequences, median “E-score (-0.5 to 0.5)” near -0.032, cut for the highest 2% near 0.36. For the sample, the highest values were picked, then their nearest neighbours and some sequences at random.

Molecular target: T1, Sko1 (UniProt Q02100)
T1 sequence: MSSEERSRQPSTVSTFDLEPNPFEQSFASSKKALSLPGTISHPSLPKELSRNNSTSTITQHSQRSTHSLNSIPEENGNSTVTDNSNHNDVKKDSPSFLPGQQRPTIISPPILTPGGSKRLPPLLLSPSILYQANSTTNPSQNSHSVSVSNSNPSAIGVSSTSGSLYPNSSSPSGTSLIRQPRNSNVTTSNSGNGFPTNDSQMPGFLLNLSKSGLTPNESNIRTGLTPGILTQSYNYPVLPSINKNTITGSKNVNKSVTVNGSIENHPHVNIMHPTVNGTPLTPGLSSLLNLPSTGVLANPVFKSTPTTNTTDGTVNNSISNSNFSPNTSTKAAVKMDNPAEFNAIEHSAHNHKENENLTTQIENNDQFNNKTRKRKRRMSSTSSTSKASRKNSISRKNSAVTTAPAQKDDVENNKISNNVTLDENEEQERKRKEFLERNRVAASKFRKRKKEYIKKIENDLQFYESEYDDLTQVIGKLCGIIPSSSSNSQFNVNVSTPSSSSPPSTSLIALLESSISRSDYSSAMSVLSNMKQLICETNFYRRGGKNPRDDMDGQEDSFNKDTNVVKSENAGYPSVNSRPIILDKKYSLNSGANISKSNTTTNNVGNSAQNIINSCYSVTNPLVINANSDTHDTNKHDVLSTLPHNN
Assay: PBM E-score (8-mer binding enrichment) (E-score (-0.5 to 0.5)); higher = stronger / more preferred TF binding
Conditions: protein concentration: 200 nM; construct: GST-full length
Procedure, shortened: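 Yeast transcription factors carrying a GST tag, as full-length proteins or DNA-binding domains, were produced by PURExpress in vitro transcription/translation. About 100-200 nM protein was applied to universal all-10-mer Agilent arrays, double-stranded by primer extension on fresh or once-stripped slides. Bound protein was detected with fluorescent anti-GST, and scans were normalised with masliner. The Universal PBM Analysis Suite gave each ungapped eight-base word, pooled with its reverse complement, an E-score, a modified Wilcoxon-Mann-Whitney statistic.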

Sequence | PBM E-score
AGTATACG | 0.267
AGGTACAG | -0.145
ACGTACTG | 0.412
CTTACGTA | 0.489
ACGATTTA | 0.328
ACGCGTAT | 0.389
ACGTATAT | 0.453
CTGACGGA | 0.0532
CGGTTAAC | 0.0142
ACGCAACC | 0.379
ATGATGAG | 0.275
AAGTACGA | 0.201
AGATAGCC | -0.299
CTTCGTCA | 0.412
ACCAACAA | 0.147
ATACGCAG | 0.296
CGCTGAGA | -0.0923
CAGACCGC | -0.156
ATCTAGAG | -0.0987
ACATGGTA | 0.00395
ACGTTTCC | 0.294
GACGTCTA | 0.358
AACTCACC | -0.0504
ACGACGAG | 0.00694
CGTGACGA | 0.411

Sequence | PBM E-score
AGACGTCT | 0.271
CGTACTCC | 0.201
CCTGCGAA | -0.0899
ATTACGAG | 0.36
GGGCAATA | -0.14
AGCTTTGG | -0.172
AGTGACCC | -0.23
ATCCACCG | -0.0573
ATGTCAAT | 0.226
AAGTAACG | 0.0665
GCGTGTTA | 0.114
AAAGGCCA | -0.118
TACGTTGA | 0.38
GCTTGCTA | -0.191
GACGTATC | 0.422
CGTCGTTA | 0.153
ACACTAAT | 0.119
AGCCAGCT | -0.097
CATTTACG | 0.369
CACTATAG | -0.00316
GAGAAACC | -0.146
CGTCAGAG | 0.429
ACGTAGGC | 0.425
ACAACTAG | -0.00944
GGCCCAAC | -0.146

Sequence | PBM E-score
AAAACGAC | 0.113
CTGCAATC | -0.0429
AGACTATA | 0.00094
GGACGCAA | 0.164
ATTGTTAG | 0.0985
CCGTCAGC | -0.127
CGTCACAG | 0.438
ACCCGTGA | 0.0498
GCCTCAAC | -0.175
CACGCGTC | 0.291
CACACGTA | 0.45
CCGTCTAC | 0.0306
AAGATGCT | -0.0361
GTCCGTCA | 0.179
AGAGCGAT | -0.16
CGCGTATC | 0.232
AAACGGGC | -0.131
AATTAGGT | 0.26
TACGCACA | 0.401
AGACGAAA | 0.199
GCGTGTGA | 0.107
ATGACGGA | 0.419
AGGTAAGG | -0.0698
AGCCGAAT | -0.104
AGTCCGTA | -0.218

Sequence | PBM E-score
ACTCTTGG | -0.179
CATTCGTA | 0.317
ACACGGGT | -0.189
ATACATCC | 0.0616
ACGTCGAC | 0.385
ATGGGTCG | -0.179
GATTACTA | 0.204
CGTGACCA | -0.0216
CGTTCAAC | 0.112
GTCATGAA | 0.221
CCTCATAG | 0.1
ACCGTAGT | -0.122
AAGTAAGT | 0.0641
CGTCAAAC | 0.253
GCACCTGC | -0.202
CCTGACGA | 0.24
AGACAGCC | -0.219
GATCGTAA | 0.281
AGACGCAC | 0.104
CCATGACA | 0.163
ATAAAACC | -0.0531
ACACGTTC | 0.214
CACGTAGC | 0.364
AGTATTTA | 0.164
CACACATA | 0.0532

Sequence | PBM E-score
ATCGTCAT | 0.469
CCCGACGC | -0.148
AATTACAG | 0.113
GCCGTCGC | -0.133
CCACGTCG | 0.168
GACGTGCC | 0.266
ACCACGTG | 0.362
ACACGTCC | 0.214
ACTACGTA | 0.484
CGGTGACG | 0.449
ACCGCCGT | -0.264
CGATCCGC | -0.0715
CTTGGGTC | -0.348
AAATACGA | 0.302
GAACACAC | -0.0651
ATGTCCAA | 0.0296
AACGTAAG | 0.397
CGTCACTA | 0.445
ACTGAAGA | 0.0507
GAAACGAA | 0.115
ACATCACA | 0.313
ATGGCGTC | 0.392
GCAAGGCA | 0.0267
ATGATGAA | 0.321
AAAGTAAC | 0.0224

Sequence | PBM E-score
ACGTGGAC | 0.33
AATTTCAG | 0.0849
TGGCGTAA | 0.414
CAACGTCC | -0.0395
GTGGTTAA | 0.205
CGTAGAGC | 0.116
CATCGTCC | 0.0258
GGGTCATA | -0.0307
TCGCGACA | -0.0189
GCGTACCA | 0.138
AGGTGTTG | 0.0206
ACGGCTCG | -0.0111
CACGTAAG | 0.448
GTGCGTCA | 0.456
CACTTTGG | -0.0531
AGAAGCTG | -0.0693
GGCTTCCA | -0.218
CCTGGCTC | -0.137
GGAAGCTA | -0.135
AGTATTAG | 0.00871
TCACGCAA | 0.384
AGGTCACG | 0.0716
GTAACTTA | 0.262
CCGTACCA | -0.118
CGACGTCA | 0.486

Sequence | PBM E-score
CATCTCGC | -0.129
GCCAGTGA | -0.0654
ATCCGTAA | 0.0757
AGTGCGTC | 0.225
CGGCTACG | 0.243
CGTACATC | 0.244
ACGTCACG | 0.486
GTCTCCTA | 0.0919
AACGAAAT | 0.261
ATACGAAG | 0.223
GGTCACAC | -0.0911
CACAGTGC | -0.182
CAATGCCG | -0.128
CTGATCGC | -0.0786
GCGTAGGA | 0.0517
ACGATGTA | 0.226
GGGGCGGA | -0.338
ACCCCATG | -0.0741
AGCGTAAT | 0.366
CGCATACC | 0.0198
GGGACATA | -0.139
GCGTAAAA | 0.279
